# Screening results as filed in PubChem BioAssay.
# NPC1 prom act: NPC1 promoter activation. Huh7 NPC1 promoter luciferase reporter, 24 h. Potency, µM (highest dose often 9.22 µM), without a hit: top-dose activation, usual class: activators. 320,000 tested, 2.4% active. AID 485313; further: % of control where 0% means no effect; nearly all actives have a fitted effect of over 60% in size
#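 Quantitative HTS used a cell-based reporter: Huh7 cells stably bearing the NPC1 promoter upstream of luciferase were treated with compounds for 24 h, and promoter activation was read as luminescence.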
# ELG1 genotoxic: inducers of genotoxicity in HEK293T ELG1-luciferase cells | 330,000 tested, 1.3% active | Potency, µM (titrated, usually from 46 µM), without a hit: at the top dose activity change, positive = activation, hits mostly activators | HEK293T ELG1-luciferase reporter, luminescence, 16 h; further: % of control where 0% means no effect; nearly all actives have a fitted effect of over 60% in size
#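 After overnight (16 hr) compound treatment at 37 °C, ELG1-luciferase HEK293T cells were lysed with ONE-Glo; luminescence quantified 30 min later at room temperature.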
# FLuc modulator: inhibits or activates purified firefly luciferase, miR-21 counter-screen; purified FLuc, Km substrates, luminescence inhibition; Potency, µM (highest dose often 57.5 µM), for inactives: at the top dose activity change, negative = inhibition, most hits filed as inhibitors; 360,000 tested, 6.9% active; AID 588342;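 further: plate controls were vehicle for no effect and reference inhibitor for full effect; nearly all actives have a fitted effect of over 55% in size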
# Target sequence (P08659 whole entry, looked up): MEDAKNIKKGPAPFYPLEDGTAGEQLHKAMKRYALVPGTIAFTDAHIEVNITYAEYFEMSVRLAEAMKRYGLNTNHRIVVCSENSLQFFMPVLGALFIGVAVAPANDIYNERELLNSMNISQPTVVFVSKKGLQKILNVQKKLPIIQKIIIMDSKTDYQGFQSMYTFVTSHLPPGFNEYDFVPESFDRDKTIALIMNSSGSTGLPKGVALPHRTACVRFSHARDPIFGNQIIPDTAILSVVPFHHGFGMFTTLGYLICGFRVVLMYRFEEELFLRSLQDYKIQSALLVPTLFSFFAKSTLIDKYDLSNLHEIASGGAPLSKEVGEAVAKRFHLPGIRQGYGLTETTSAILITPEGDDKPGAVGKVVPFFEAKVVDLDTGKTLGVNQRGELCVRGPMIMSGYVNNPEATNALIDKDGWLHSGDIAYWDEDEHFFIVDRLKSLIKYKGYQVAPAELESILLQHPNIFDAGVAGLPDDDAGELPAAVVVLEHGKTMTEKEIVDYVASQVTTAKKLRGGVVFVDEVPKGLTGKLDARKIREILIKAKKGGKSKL
#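 Purified P. pyralis luciferase, 10 nM final, with Km-level 10 uM D-luciferin and 10 uM ATP in 50 mM Tris acetate pH 7.5, 10 mM Mg acetate, 0.01% Tween-20, 0.05% BSA; 6-point qHTS titration about 60 µM downward; luminescence read.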
# Rab9 promoter act: activates the Rab9 promoter. Potency, µM (titrated, usually from 9.22 µM), without a hit: at the top dose activation, negative = inhibition, most hits filed as activators. Huh7 Rab9 promoter-luciferase reporter, luminescence, 24 h. AID 485297. 320,000 tested, 2.8% active; further: % of control where 0% means no effect; nearly all actives have a fitted effect of over 60% in size
#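 Measured in stably transfected Huh7 cells bearing a Rab9 promoter–luciferase construct: 24 h compound treatment at 37 °C, followed by luminescence detection.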
# SMN2 splice enh: enhancers of SMN2 splice variant expression. 210,000 tested, 2.8% active. HEK293 SMN2-luciferase splicing reporter, luminescence, 30-36 h. Potency, µM (top dose mostly 46.1 µM), without a hit: top-dose activity change, positive = activation, actives largely listed as activators; further: % of control where 0% means no effect; nearly all actives have a fitted effect of over 55% in size
#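 HEK293 cells carry an SMN2 minigene-luciferase reporter in which exon 7 inclusion puts luciferase in frame. Cells were seeded at 2000 cells/well, attached for 10-12 hours, then exposed to compounds for 30-36 hours at 37C before ONE-Glo luminescence.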
# Starred values were filed as active, the others as inactive; u = inconclusive; x = no result given; [ ] = remark or other dose. Compounds with a hit are over-represented: about 7.4% of the library has one in this group of screens. The call rests on the fitted dose curve; in most records, active means well fitted curve in the direction sought with a large enough effect; inconclusive means small, poorly fitted or top-dose-only effect, or another doubt; inactive means no such curve, though single readings can be large; an effect the other way counts as inactive or inconclusive. Potency means the concentration at half of the fitted maximal effect.
SMILES,NPC1 prom act,ELG1 genotoxic,FLuc modulator,Rab9 promoter act,SMN2 splice enh
CCc1ccc(NC(=O)CC2C(=O)N(c3ccc(OC)cc3)C(=O)N2Cc2ccc(OC)cc2)cc1 (stereo unspecified),x,x,-7%,x,x
Cc1ccccc1CNC(=O)C1CCCCN1S(=O)(=O)c1ccc(F)cc1 (stereo unspecified),x,x,3%,x,x
Cc1ccccc1C(=O)Nc1ccccc1C(=O)OCc1cc(=O)n2ccsc2n1,x,x,0%,x,x
O=C(Nc1ccc(OCC(=O)N2CCOCC2)cc1)c1ccccc1Cl,22%,u,1.7µM*,24%,x
CC(C)CS(=O)(=O)C1=NSC2=NC(=O)/C(=C\c3ccc(OC(=O)c4ccco4)cc3)C(=N)N21,9%,1%,u,2%,x
FC(F)C(F)(F)C1=CC(c2cccs2)=NCCN1,-2%,-2%,7%,0%,0.71µM*
COC(=O)c1ccc2c(c1)sc(=NC(=O)c1ccc(S(=O)(=O)N3CCCCC3)cc1)n2C,x,x,-1%,x,x
CCN1CCN(C(=O)c2ccc(CSc3ccc(C)cc3)cc2)CC1,1%,-8%,-11%,-6%,-43%
CCc1ccc(C(=O)NNC(=S)Nc2ccc(S(N)(=O)=O)cc2)s1,-2%,4%,17µM*,-1%,x
Cc1c(/C=N/NC(=O)c2ccc(O)cc2)c2ccccn2c1C(=O)c1ccc(F)cc1,5%,-8%,u,6%,-35%
N#Cc1ccccc1OCC(O)CNCCNC(=O)Nc1ccccc1 (stereo unspecified),x,x,x,x,-8%
CC(C)c1ccc2nc(NC(=O)C3CC3)sc2c1,1.6µM*,u,7.6µM*,1.6µM*,x
O=C(/C=C/c1ccc2c(c1)OCO2)Nc1ccc(Cl)cn1,1.1µM*,2.1µM*,1.9µM*,0.56µM*,10µM*
O=C(CCCc1ccccc1)c1ccccc1,1.6µM*,u,0.76µM*,1.4µM*,x
Nc1c(-c2ccccc2)cnn1-c1cccc(C(F)(F)F)c1,u,14%,17µM*,3.2µM*,3.5µM*
Nc1ccc(-c2nc3cc(N)ccc3s2)cc1,0.5µM*,2.9µM*,0.67µM*,0.71µM*,x
c1coc(C2Nc3ccccc3-c3nc4ccccc4n32)c1 (stereo unspecified),u,u,21µM*,u,18µM*
COc1cc(NC(=O)CSc2ncc(S(=O)(=O)c3ccc(Br)cc3)c(=O)[nH]2)cc(OC)c1,x,x,u,x,-9%
COc1cccc(NC(=O)c2sc3nc(C)c(C(=O)Nc4ccc(Cl)cc4)c(-c4ccc(Br)cc4)c3c2N)c1,x,x,-8%,x,9%
CCCN(C(=O)c1nn(-c2ccc(OC)cc2)c(=O)c2c1c1ccccc1n2C)c1ccc(CC)cc1,x,x,-5%,x,-6%
CC(C)(C)c1ccc(OCc2ccc(C(=O)N3CCOCC3)o2)cc1,u,13%,15µM*,u,x
CCc1c(C)nc2[nH]nc(-c3ccccc3C)n2c1=O,1%,2%,u,0%,20%
CC1CCN(C(=O)CSc2nc(-c3ccc(C(C)C)cc3)no2)CC1,x,x,3.4µM*,x,x
O=C(NC1CCCCC1)c1cc2cc(Br)ccc2o1,3.2µM*,u,4.8µM*,u,x
CCS(=O)(=O)c1nc(S(=O)(=O)c2ccc(Cl)cc2)c(NCc2ccc(Cl)cc2)s1,x,x,-1%,x,-8%
SMILES,NPC1 prom act,ELG1 genotoxic,FLuc modulator,Rab9 promoter act,SMN2 splice enh
C=CCSc1n[nH]c(-c2ccc(OCCCC)cc2)n1,u,18µM*,15µM*,u,u
Cc1ccc(SCc2ccc(C(=O)N3CCCC3)cc2)cc1,25%,13%,17µM*,u,u
O=C(NN=C1CCCC1)c1ccccc1O,-1%,0%,u,6%,x
COc1ccccc1OCC(=O)Nc1ccccc1C(=O)Nc1cccc(C(=O)O)c1,-6%,3%,u,6%,x
O=C(Nc1ccc(-c2nc3cccnc3s2)cc1)c1ccc(Br)o1,2.8µM*,2.9µM*,u,4µM*,3.2µM*
Cc1ccccc1NC(=O)Nc1ccccc1C(N)=O,-1%,7%,-12%,-2%,x
O=C(Nc1ccc(OCc2ccccc2)cc1)c1ccccc1,u,16%,1%,u,u
CCC(C(=O)Nc1ccc(C)c(Cl)c1)n1c(=O)c(-c2ccccc2NC(C)=O)nc2ccccc21 (stereo unspecified),x,x,-1%,x,x
N#C/C(=N\Nc1ccccc1[N+](=O)[O-])C(=N)N1CCCCC1,0.56µM*,u,2.4µM*,0.28µM*,3.2µM*
CC(C)(C)c1ccc(Oc2coc3cc(OCC(=O)O)ccc3c2=O)cc1,1%,1%,2.1µM*,-11%,x
CC(=O)c1sc(NC(=O)c2oc3ccc(F)cc3c2C)nc1C,2.2µM*,18%,1.9µM*,2.8µM*,x
CC(C)CC(NC(=O)C1CCC(C)CC1)C(=O)Nc1ccc2c(c1)OCCO2 (stereo unspecified),22%,u,17µM*,27%,7%
Cc1ccc(CSC2=Nc3ccccc3C3=NC(CC(=O)NCc4ccco4)C(=O)N23)cc1 (stereo unspecified),9%,6%,u,-4%,11µM*
C=CCn1c(-c2cccc(OC)c2)nc2nc3ccccc3nc21,-1%,-9%,15µM*,-1%,-10%
COc1ccc2[nH]c(C(=O)Nc3cccc(C)n3)cc2c1,0.63µM*,u,1.2µM*,0.5µM*,x
Cc1ccc(-n2cc(CNCCCn3cccn3)c(-c3cccc(C)c3)n2)cc1,-4%,1%,u,-4%,x
Cc1ccc2oc(=O)n(CCCOc3ccccc3)c2c1,u,u,24µM*,u,-2%
CCOCCCN(Cc1ccco1)S(=O)(=O)c1cc2c(cc1Cl)NC(=O)CO2,x,x,-12%,x,x
COC(=O)c1ccc(/C=C2\SC(=S)N(CCCC(=O)NCCCN3CCOCC3)C2=O)cc1,-10%,-10%,u,-4%,x
CCS(=O)(=O)N1CCC2(CC1)OC(=O)C(C)=C2C(=O)NCc1ccccc1C,x,x,-10%,x,x
CCOC(=O)c1sc2nc(C)n(CC(=O)Nc3cccc(Cl)c3)c(=O)c2c1C,x,x,1%,x,-8%
Nc1nc(Nc2ccccc2)nc(C(F)(F)F)n1,0%,11%,-28%,21%,x
CCOC(=O)c1cnn2c(C)cc(-c3ccc(F)cc3)nc12,2.8µM*,u,12µM*,3.5µM*,11µM*
CS/C(N)=N/N=C/c1cc(C)ccc1O,1.1µM*,7.3µM*,1.2µM*,0.16µM*,x
O=C(NNC1=NS(=O)(=O)c2ccccc21)c1ccccc1Cl,4%,6%,17µM*,-9%,x
CCCCc1ccc(-c2ccc(Br)cc2O)nc1,1.4µM*,1.3µM*,0.85µM*,0.79µM*,u
Cc1c(C(=O)O)cccc1-c1ccc(/C=N/Nc2ccc(Br)cc2)o1,u,u,12µM*,u,x
CCCCC(CC)CNC(=O)CN(C)S(=O)(=O)c1ccc2c(c1)c(=O)n(C)c(=O)n2C (stereo unspecified),x,x,5%,x,-12%
